The text below walks through data of PubChem BioAssay (NCATS).

Holding throughout (test): Primary qHTS to identify gynecologic anti-cancer compounds using libraries of approved drugs and bioactive compounds (AID 1345084); also: nearly all actives have a fitted effect of over 55% in size
Settings in all cases: Gynecologic cancer cell panel viability, ATPlite luminescence, 48 h; series mostly up to 57.5 µM

The subject of assay [1] is OV90. In a few lines:
(§1)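 Five-point cytotoxicity, 48 h drug exposure at 37 C, 5% CO2, on cells seeded 16 h beforehand. ATP content read by ATPlite luminescence.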

For assay [2], the system named is PA-1. A digest of the protocol:
as §1

Assay [3] concerns SKOV3. In a few lines: as §1
For assay [4], the system named is Tov-21-G. A digest of the protocol:
as §1

Assay [5] has as its system Tov112D. In a few lines:
as §1

Results filed as inconclusive are left out. A number with no mark means an inactive call. The source made the active and inactive calls. Calls follow the shape of the dose curve; as a rule, active = well fitted cell-killing curve with a large enough effect; inconclusive = small, poorly fitted or top-dose-only effect, or effect the other way; inactive = flat fitted curve, though single readings scatter.
% is scaled to controls: 0 for no effect and ±100 for the full control effect; potency is read from the fitted curve at half-maximal effect.

Take `CC(C)c1cc(-c2ccc(F)c3ccccc23)nc(N)n1`: the Potency result in assay [1], in assay [2], in assay [3], in assay [4] and in assay [5] was “inactive” throughout.
`N#Cc1ccc(N2N=C3c4ccc(C(=O)O)cc4CC[C@@H]3[C@@H]2C2CCCC2)cc1Cl`: the Potency result in assay [1], in assay [2], in assay [3], in assay [4] and in assay [5] was “inactive” in each case.
As to `C[C@@H]1C[C@H](C)CN(CCC(=O)Nc2ccc(Br)cc2)C1`, the Potency entry in assay [1], in assay [2], in assay [3] and in assay [4] was “inactive” in each case.
`CC(=O)O[C@@H]1C[C@@]23C[C@@]24CC[C@H](O[C@@H]2OC[C@H](O)[C@H](O)[C@H]2O)C(C)(C)[C@@H]4CC[C@H]3[C@]2(C)[C@@H](O)C34O[C@H](C[C@@H](C)[C@@H]3[C@@]12C)[C@@H](C(C)(C)O)O4`: the Potency result in assay [1], in assay [2], in assay [3], in assay [4] and in assay [5] was “inactive” throughout.
For `C=C(C(=O)O)[C@@H]1CC=C(CCC(C)=O)[C@@H](C)CC1`, the Potency result in assay [1], in assay [2], in assay [3], in assay [4] and in assay [5] was “inactive” in each case.
Turning to `Cc1ccc(C(C)C)c(O[C@@H]2O[C@H](CO)[C@@H](O)[C@H](O)[C@H]2O)c1`, the Potency result in assay [1], in assay [2], in assay [3] and in assay [4] was “inactive” in each case.
`C=C1/C(=C/C=C2\CCC[C@]3(C)[C@@H]([C@@H](C)OCCC(O)(CC)CC)CC[C@@H]23)C[C@@H](O)C[C@@H]1O`: the Potency result in assay [1], in assay [2], in assay [3], in assay [4] and in assay [5] was “inactive” each time.
On to `Cn1cc(C2=C(c3coc4ccccc34)C(=O)NC2=O)c2cc(Br)ccc21`, for which the Potency entry in assay [1], in assay [2], in assay [3], in assay [4] and in assay [5] was “inactive” in each case.
For `Cc1cc2c(F)c(Oc3ncnn4cc(OCC(C)OC(=O)C(C)N)c(C)c34)ccc2[nH]1` (stereo not given), the Potency result in assay [1], in assay [2], in assay [3] and in assay [4] was “inactive” throughout.
Regarding `CS(=O)(=O)Nc1ccc2oc3c(OC(F)F)ccc(C(=O)Nc4c(Cl)cncc4Cl)c3c2c1`, the Potency entry in assay [1], in assay [2], in assay [3], in assay [4] and in assay [5] was “inactive” throughout.
In the case of `COC1CC(=O)C23C(=O)NC(CC(C)C)C2C(C)C(C)=CC3/C=C(\C)CCCC1O` (stereo not given), the Potency entry in assay [1], in assay [2], in assay [3], in assay [4] and in assay [5] was “inactive” in each case.
As to `COc1cccc(-c2cn(-c3ccc(CCN4CCC(O)CC4)cc3)c3ncnc(N)c23)c1`, the Potency in assay [1] was 28.2 µM (active); in assay [2], 12.6 µM (active); in assay [3] it was 8.91 µM (active); in assay [4] it was 17.8 µM (active).
Consider `Cc1nc(N2CCN(C(=O)c3ccco3)CC2)c2c3c(sc2n1)CCCC3`, for which the Potency result in assay [1], in assay [2], in assay [3], in assay [4] and in assay [5] was “inactive” in each case.
As for `CN1CC[C@@H](c2c(O)cc(O)c3c(=O)cc(-c4ccc(C(F)(F)F)cc4Cl)oc23)[C@@H]1CO`, the Potency entry in assay [1], in assay [2], in assay [3], in assay [4] and in assay [5] was “inactive” in each case.
Regarding `CCOc1cc(C(C)(C)C)ccc1C1=NC(C)(c2ccc(Cl)cc2)C(C)(c2ccc(Cl)cc2)N1C(=O)N1CCN(CCCS(C)(=O)=O)CC1` (stereo not given), the Potency entry in assay [1] and in assay [3] was “inactive” throughout. Besides, the values for the Potency in assay [2] and in assay [4] were 6.31 µM (active) and 15.8 µM (active), respectively.
Regarding `COc1cc(OC)c(NC(=O)c2ccc(Cc3cc4c(cc3C)C(C)(C)CCC4(C)C)o2)c(OC)c1`, the Potency result in assay [1], in assay [2], in assay [3], in assay [4] and in assay [5] was “inactive” throughout.
On to `CC(=O)OC1CC(C)(C(=O)O)CC2C3=CC(=O)C4C5(C)CCC(OC6OC(C(=O)O)C(O)C(O)C6OC6OC(C(=O)O)C(O)C(O)C6O)C(C)(C)C5CCC4(C)C3(C)CCC12C` (stereo not given), for which the activity change, negative = cytotoxicity is 2.42% [at 11.6 µM] in assay [1]; 22.8% [at 11.6 µM] in assay [2]; 0% [at 11.6 µM] in assay [3]; -2.43% [at 11.6 µM] in assay [4]; -0.209% [at 11.6 µM] in assay [5].
